This note sets out measurements from PubChem BioAssay (NCI).

Compounds without any hit were thinned out: in the full panel of roughly 83,000, 20% have a hit.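 Cells were grown in 96-well plates and exposed to the test compound at a single concentration for 48 hours; results are reported as percent growth, with values below 10 considered active.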 Unmarked numbers belong to inactive results. Calls of active or inactive are those of the source.

The subject of this test is NCI-H226 lung. In words: NCI-60 one-dose screen, 48 h (100 = growth as untreated, 0 = no growth, -100 = all killed). As to conditions: 10 µM unless noted. As for the experimental part:
Growth inhibition of the NCI-H226 human Non-Small Cell Lung tumor cell line is measured as a screen for anti-cancer activity. Cells are grown in 96 well plates and exposed to the test compound for 48 hours. Compounds are tested at a single concentration, which is 10^-5 M for most compounds. The reported endpoint is percent growth (GI% or GIPRCNT), where numbers from 0 - 100% represent growth inhibition, and numbers from -100% - 0 represent cell death. For example, a value of 40 represents 60% growth inhibition. A value of 0 means no net growth occurred over the course of the experiment. A value of -40 indicates 40% of cells at the beginning of the experiment died by the end of the experiment. A value of -100 means all cells are dead at the end of the experiment.
NCI-60 Human Tumor Cell Lines Screen was performed using the standard one-dose NCI protocol, which is described in more detail at https://dtp.cancer.gov/discovery_development/nci-60/default.htm.
Compounds with GIPRCNT values below 10 were considered active. Activity score was based on GIPRCNT using the following formula: […]
Score is 0 for GIPRCNT values of 100 or above, 50 for GIPRCNT values of 0, and 100 for GIPRCNT values of -100.
`O=C1NCc2ccc3c(-c4cccc(Cl)c4)c[nH]c3c21`: the growth was 89.6%. As for `COc1ccc2nc(-c3ccc(OC)c(OC)c3)cc(-c3nnc(SCC(=O)Nc4ccc(C(C)=O)cc4)o3)c2c1`, the growth is 96.9%. With `CCOC(=O)c1sc(/N=C2\NC(=O)/C(=C/c3ccc(N4CCN(C)CC4)cc3)S2)nc1C`, the growth is 99.7%.

For `CCCn1c(N)c(C(N)=O)sc1=S`, the growth is 103%. The value for `C=C1C(=O)O[C@H]2[C@H]1CC/C(COC(=O)CCCCC(=O)OC/C1=C/CC[C@@]3(C)O[C@H]3[C@H]3OC(=O)C(=C)[C@@H]3CC1)=C\CC[C@@]1(C)O[C@@H]21` was 75.3%; that for `COc1cc(/C=C/C(=O)c2cccs2)ccc1OCc1ccc(Cl)nc1` was 86.8%; that for `O=C(/C(=C\c1c(-c2ccccc2)[nH]c2ccccc12)S(=O)(=O)c1ccccc1)c1ccccc1` was 53.6%. The value for `CCCCn1c(=O)c(/C=C/C(=O)/C=C/c2cc3ccccc3n(CCCC)c2=O)cc2ccccc21` was -22.8% (active). Consider `COc1cc(-c2csc(NC(=O)Nc3cc(Cl)cc(Cl)c3)n2)cc(OC)c1OC`, for which the growth was 27.5%.

As to `CCOC(=O)/C=C1\SC(=Nc2ccc(C#N)cc2)N(CCN2C(=O)/C(=C/C(=O)OCC)SC2=Nc2ccc(C#N)cc2)C1=O`, the growth is 92.9%. The value for `Cc1cccc(C)c1NCc1nnc(-c2ccco2)o1` was 80.5%. As for `O=[N+]([O-])c1ccc(N=Nc2c(O)c(N=Nc3cc([N+](=O)[O-])cc([N+](=O)[O-])c3O)cc(N=Nc3cc(S(=O)(=O)O)cc4cc(S(=O)(=O)O)cc(O)c34)c2O)cc1`, the growth is 113%.

`COc1ccc([C@H]2[C@@H](F)C(=O)N2c2cc(OC)c(OC)c(OC)c2)cc1F`: the growth was 59%. As for `Nc1n[nH]c2cccc(C#Cc3cccc(NC(=O)c4cc(N5CCOCC5)cc(C(F)(F)F)c4)c3)c12`, the growth was 43.9%. The value for `O=Cc1[nH]c(Sc2ccccc2)c2ccccc12` was 66.9%; that for `O=C(O)c1cn(C2CC2)c2cc(N3CCN(Cc4nnc(Nc5ccccc5)o4)CC3)c(F)cc2c1=O` was 108%. Regarding `COc1cc(C(C)c2ccc3c(ccn3C)c2)cc(OC)c1OC` (stereo not given), the growth is 67.2%.

Consider `CCOc1ccc(C2N(c3cc(OC)c(OC)c(OC)c3)C(=O)C2(F)F)cc1` (stereo not given), for which the growth was 71%. Turning to `c1ccc2nc(N3CCOCC3)c(N3CCCCC3)nc2c1`, the growth was 95.8%. As to `COC1=CC=CC2(OC)C3(O)CCCc4cccc(c43)N3C(=O)COC132` (stereo not given), the growth was 103%. In the case of `Nc1c(C(=O)Nc2cccc3ccccc23)sc2nc3c(cc12)CCCCCC3`, the growth is 70.6%. Take `c1ccc2c3c([nH]c2c1)C(c1ccc(C2NCCc4c2[nH]c2ccccc42)cc1)NCC3` (stereo not given): the growth is 77.1%. For `N#CC1(C#N)C2=C(CCCC2)NC(c2c(F)cccc2Cl)C1(C#N)C#N` (stereo not given), the growth is 92.1%. Regarding `C=C1C(=O)O[C@H]2[C@H]1CC/C(COC(=O)c1c[nH]c3ccccc13)=C\CC[C@@]1(C)O[C@@H]21`, the growth is -78.3% (active). As to `C#C[C@@]1(O)[C@@H](CO)O[C@@H](n2cnc3c(-c4ccccc4)ncnc32)[C@@H]1O`, the growth is 104%.

For `C=C1C(=O)O[C@H]2[C@H]1CC/C(COC(=O)c1cn(C)c3ccccc13)=C\CC[C@@]1(C)O[C@@H]21`, the growth is -36.5% (active). With `c1ccc(-c2cn3ccnc3c(-c3ccc4c(c3)ncn4C3CCCCC3)n2)cc1`, the growth is 106%. Turning to `O=C1NC(c2ccc(F)cc2)N=C2C(c3ccccc3)=NOC12` (stereo not given), the growth is 99.9%. Take `O=C(NC[C@H](O)CN1CCc2ccccc2C1)c1cc(NC2COC2)ncn1`: the growth was 108%. As for `Cc1cccc(C)c1Nc1nnc(-c2ccc(F)cc2)o1`, the growth was 96.1%. Take `COc1ccc(Nc2cc(NC(=O)CNc3cc(OC)c(Cl)c(OC)c3Cl)ncn2)cc1`: the growth was 68.5%. `COC(=O)/C=C/c1cc(OC)c2c(c1)[C@@H](C(=O)OC)[C@H](c1ccc(OC)c(OC)c1)O2`: the growth was 79.4%. For `C/C(=N/Nc1nc2ccccc2n1C)c1ccccn1`, the growth is -12.1% (active). The value for `C#CCOC(=O)[C@]1(C)CCC[C@]2(C)[C@H]3C[C@H]4C(C(C)C)=C[C@]3(CC[C@H]21)[C@@H]1C(=O)CCC(=O)[C@@H]14` was 85.9%. For the compound `CCOC(=O)/C(=C/c1c(-c2ccccc2)[nH]c2ccccc12)C(=O)c1ccc(Cl)cc1`, the growth was 71.3%. Then `C=C1C(=O)O[C@H]2[C@H]1CC/C(COC(=O)NCc1nc3ccccc3[nH]1)=C\CC[C@@]1(C)O[C@@H]21`, with 88.4%. The value for `COc1ccc(/C=C/C(=O)C(CC2CCC2)C(=O)/C=C/c2ccc(OC)c(OC)c2)cc1OC` was -0.278% (active).

In the case of `COc1cc(-c2nn(-c3ccc(Br)cc3)cc2CO)ccc1O`, the growth is 105%. As to `Nc1c(C(=O)Nc2ccccn2)sc2nc3c(cc12)CCCC3`, the growth is 82.8%. Consider `Cc1cccc(C)c1NC(=O)CN(CC(C)C)CC(O)COc1ccccc1` (stereo not given), for which the growth is 94.9%.
